Screens deposited in PubChem BioAssay by National Center for Advancing Translational Sciences (NCATS).
Sm TGR inh: qHTS Assay for the Inhibitors of Schistosoma Mansoni Peroxiredoxins; actives 3% (n = 360,000); Potency, µM (series often up to 114 µM), without a hit: top-dose activity change, negative = inhibition, most hits filed as inhibitors; purified TGR, DTNB reduction, TNB absorbance 405 nm; Schistosoma mansoni thioredoxin glutathione reductase (TGR), Q962Y6; AID 485364, 2010; further: on the % scale 0 is the no-effect control and ±100 the full control effect; nearly all actives have a fitted effect of over 60% in size
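First, TGR (20 nM dispensed) and NADPH were mixed with compound. Second, a 15 min room-temperature incubation followed. Third, further NADPH and then DTNB were added to start the reaction. Finally, TNB absorbance was monitored kinetically.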
Pf growth 48h: Primary qHTS for delayed death inhibitors of the malarial parasite plastid, 48 hour incubation | P. falciparum luciferase growth in erythrocytes, 48 h | Potency, µM (titrated, usually from 28.7 µM), without a hit: at the top dose activity change, negative = inhibition, most hits filed as inhibitors | actives 5.9% (n = 310,000) | AID 504832, 2011; further: on the % scale 0 is the no-effect control and ±100 the full control effect
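Compounds are pin-transferred into medium, infected erythrocytes (2% hematocrit, 0.1% parasitemia final) are added, and plates sit one parasite generation at 37 C in 5% CO2. Detection reagent is then added and luminescence measured.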
SARS PLP yeast: qHTS of Yeast-based Assay for SARS-CoV PLP; S. cerevisiae expressing SARS-CoV PLpro, growth rescue; Potency, µM (series often up to 32.9 µM), for the others: at the highest dose activity, positive = growth rescue, hits mostly activators; actives 0.19% (n = 330,000); calls by dose curve; further: 0% is about no effect; nearly all actives have a fitted effect of over 55% in size
Pf growth 96h: Primary qHTS for delayed death inhibitors of the malarial parasite plastid, 96 hour incubation | P. falciparum luciferase reporter growth, 96 h | Potency, µM (titrated, usually from 28.7 µM), for the others: at the top dose activity change, negative = inhibition, hits mostly inhibitors | actives 6.9% (n = 320,000) | AID 504834, 2011; further: on the % scale 0 is the no-effect control and ±100 the full control effect
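96 h incubation, 37 C, 5% CO2, of luciferase-reporter P. falciparum-infected RBCs (2% hematocrit, 0.05% parasitemia final) with test compounds; endpoint luminescence.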
Starred values were filed as active, the others as inactive; i = inactive; ? = inconclusive; · = no result shown; [ ] = dose if it differs, or a comment. Compounds with a hit are over-represented: about 12% of the library has one in this group of screens. Unless noted, the call rests on the fitted dose curve; in most records, active means well fitted curve in the direction sought with a large enough effect; inconclusive means small, poorly fitted or top-dose-only effect, or another doubt; inactive means no such curve, though single readings can be large; an effect the other way counts as inactive or inconclusive. Potency means the concentration at half of the fitted maximal effect.

SMILES	Sm TGR inh	Pf growth 48h	SARS PLP yeast	Pf growth 96h
CCOC(=O)Nc1ccc2c(CN3CCN(S(=O)(=O)c4ccc(C(C)C)cc4)CC3)cc(=O)oc2c1	-6.7%	?	2.7%	10.4µM*
CCN(CC)CCOc1c(Br)ccc2c1sc1nc3n(c(=O)c12)CCC3	2.6%	?	0.0%	13.1µM*
O=C(CCNS(=O)(=O)c1ccc(Br)cc1)NC1CCC(O)CC1 (centres undefined)	6.1%	-2.7%	1.0%[6.58 µM]	5.4%
O=c1cc(CN2CCC3(CC2)OCCO3)c2c(ccc3ccccc32)o1	-16.4%	?	-11.2%	·
CCc1ccc(OCCCC(=O)Nc2ccc(S(=O)(=O)Nc3cc(C)nc(C)n3)cc2)cc1	-22.4%	-6.5%	1.8%	0.0%
COc1ccc(-c2[nH]ncc2CN(CC2CCC(=O)N2)C(C)C)cc1F (centres undefined)	-2.3%	4.3%	0.8%	8.28µM*
O=C(CCl)Nc1ccccc1C(=O)c1ccccc1	35.5µM*	?	2.9%	?
Cc1ccc(Cl)cc1NC(=O)C1CCCN(S(C)(=O)=O)C1 (centres undefined)	2.1%	12.8%	-0.1%	10.4µM*
CCOC(=O)C1(Cc2ccccc2)CCN(Cc2cn(CC(=O)OC)c3ccccc23)CC1	0.0%	?	0.9%	5.22µM*
CCN(CC)C(=O)c1ccccc1NC(=O)c1cccc(S(=O)(=O)N(CC)CC)c1	-4.3%	?	-6.1%	?
OCCNc1nc(-c2ccccc2)nc2ccccc12	23.9%	9.4%	-3.0%	-14.6%
Oc1[nH]c2ccccc2c1N=Nc1ccc(C(F)(F)F)cn1	-24.3%	68.8%	-4.4%	112.6%
COc1ccc(C)cc1NC(=O)CSc1nnc(-c2ccco2)n1Cc1ccco1	-32.7%	-19.0%	-0.5%	10.4µM*
COc1ccc(Cl)cc1NC(=O)CN1C(=O)CCS(=O)(=O)c2ccccc21	50.1µM*	1.5%	18.8%	-12.3%
CCOC(=O)[C@H]1[C@H]2COc3cc(OC)ccc3[C@@H]2N2C(=O)CN(Cc3ccc(OC)cc3)C(=O)[C@@]12C	-17.4%	11.7µM*	-5.1%	?
O=c1c(Cl)c2oc3ccccc3nc-2c2ccccc12	3.4%	13.1µM*	-0.3%	-8.1%
CC(C)CC(=O)Nc1ccc(C(=O)COC(=O)C2CC(=O)N(Cc3ccccc3)C2)cc1 (centres undefined)	-1.4%	12.5%	6.4%	-25.8%
CCCC(C)NC(=O)COc1ccc(S(=O)(=O)c2ccc(OCC(=O)NC(C)CCC)cc2)cc1 (centres undefined)	-9.0%	11.7µM*	-0.4%	?
O=C(Nc1ccnn1C1CCN(Cc2cccc(O)c2)CC1)C1CCCC1	-4.7%	12.3%	-0.1%	-5.6%
CC(=O)Nc1cc(C(=O)NCc2ccc(C)cc2)ccc1S(=O)(=O)c1ccc(Cl)cc1	4.3%	·	·	·
Cc1sc2nc(CN3CCCC3)nc(Cl)c2c1C	7.08µM*	?	-16.6%	?
O=C(NCC(c1ccco1)N1CCc2ccccc21)C(=O)Nc1ccccc1 (centres undefined)	-0.3%	1.31µM*	5.1%	?
COc1cc(C(=O)Oc2ccccc2/C=N/NC(=O)c2ccc(C)c(Cl)c2)cc(OC)c1OC	-0.2%	-14.1%	-9.3%	?
Cc1ccc(NC(=O)CSc2nc3ccccc3nc2N2CCOCC2)cc1	-20.6%	-8.9%	-1.4%	?
Cc1cc(C)c2c(CC(=O)Nc3ccc(F)cc3)coc2c1	6.9%	·	·	·
SMILES	Sm TGR inh	Pf growth 48h	SARS PLP yeast	Pf growth 96h
CC(C)(C)N(Cc1ccccc1)C(=O)COC(=O)/C=C/c1ccc2c(c1)OCO2	1.9%	-19.0%	-0.1%	2.5%
COc1ccc([N+](=O)[O-])cc1Nc1c2ccccc2nc2ccccc12	2.5%	11.7µM*	2.2%	16.5µM*
COc1ccc2[nH]c3c(c2c1)CCN1C(=O)C(CC(=O)NCc2cccc(C(F)(F)F)c2)C[C@H](C(=O)N(C(C)C)C(C)C)[C@@]31C (some centres undefined)	·	·	-14.0%	·
CCCCCCOc1ccc(/C=C/C(=O)Nc2sc3c(c2C(=O)OC)CCC3)cc1OC	-1.8%	·	·	·
COc1ccc(NC(=O)CN(C)C(=O)Cc2n[nH]c(=O)c3ccccc23)cc1	-2.2%	-26.9%	2.4%	25.9%
CCOc1ccc(Br)cc1C1C(C(=O)OC)=C(C)NC2=C1C(=O)c1ccccc12 (centres undefined)	0.4%	·	·	·
O=c1cc(-c2ccccc2)nc(SCc2nc(-c3ccccc3Cl)no2)[nH]1	6.8%	·	·	·
O=C(/C(=N/N=C/c1ccc(O)c(O)c1O)c1ccccc1)c1ccccc1	0.3%	10.4µM*	-100.0%	?
CC1Cc2ccccc2N1CC(=O)NC(c1ccccc1)c1ccccc1 (centres undefined)	1.8%	10.4µM*	0.0%	6.57µM*
Cc1ccccc1NC(=O)CC1SC(=NC2CCCCC2)NC1=O (centres undefined)	-30.7%	-4.6%	-3.4%	0.0%
COc1ccccc1N1CCN(C2CCCN(Cc3ccc(Cl)cc3)C2)CC1 (centres undefined)	0.2%	-15.7%	-1.2%	13.1µM*
O=C(Nc1ccc(Cl)c([N+](=O)[O-])c1)c1ccc(NCCCN2CCOCC2)c([N+](=O)[O-])c1	-8.9%	14.7µM*	4.5%	?
CCOc1ccc(CNC(=O)c2ccc(-c3nc(CSc4ccc(C)cc4)c(C)o3)cc2)cc1	-7.2%	·	·	·
COc1cc(O)ccc1-c1nc2ccc(Br)cn2c1Nc1ccccc1C	-36.0%	·	·	·
Cc1ccc(-c2nnc(Nc3ccccc3)c3ccccc23)cc1S(=O)(=O)NCC1CCCO1 (centres undefined)	-11.7%	4.15µM*	-1.3%	?
CC(C)NC(NC(=O)/C=C/c1ccccc1)C(Cl)(Cl)Cl (centres undefined)	-4.5%[57.1 µM]	1.6%	-1.4%	1.04µM*
O=C(O)/C(=C/c1ccco1)NC(=O)c1ccc(Br)o1	?	?	-0.9%	13.1µM*
Cc1ccc(NC(=O)CN2CCC(NC(=O)c3ccccc3F)CC2)cc1C	3.1%	-6.4%	-1.6%	25.6%
CC1(C)CC1C(=O)N/C(=C/CCCCSCC(N)C(=O)O)C(=O)O (centres undefined)	·	0.1%	·	6.9%
COc1ccc(Cc2nnc(-c3ccccc3)o2)cc1	-1.5%	117.8%	1.5%	11.7µM*
CCOC(=O)C1CCN(S(=O)(=O)c2ccc(OC)c(C(=O)N3CCCCCC3)c2)CC1	3.6%	-3.6%	2.2%	-5.1%
O=C1c2oc3ccccc3c(=O)c2C(c2ccccc2)N1Cc1ccc2c(c1)OCO2 (centres undefined)	1.9%	·	·	·
COc1cccc(N2CCN(C3CC(=O)N(c4cccc(Cl)c4)C3=O)CC2)c1 (centres undefined)	44.7µM*	7.1%	-13.4%	-2.5%
C=CCn1c(SCC(=O)NCC2CCCO2)nc2scc(-c3ccccc3)c2c1=O (centres undefined)	1.2%	?	-9.4%	19.4%
CCN(CC(=O)Nc1cc(Cl)ccc1C)C(=O)c1ccc(=O)n(Cc2ccccc2)n1	0.6%	?	3.6%	9.28µM*
CCn1c(-c2cc(-c3ccc(C)c(C)c3)nc3ccccc23)n[nH]c1=S	17.7%	4.15µM*	-2.5%	3.7µM*
O=C(Nc1ccccc1)c1cccc(N2C(=O)C3C4C=CC(C5CC45)C3C2=O)c1 (centres undefined)	3.5%	-20.4%	-1.7%	?
